# From PubChem BioAssay AID1159580 (chemical genetic matrix, 2015)
# Among all 5,500 compounds or so, about 2,000 (36%) were called active. Inconclusive results (about 18%) are left out. Some of the results follow. A number with no mark means an inactive call. Cut-off read from the data, not from the text of the source: active = normalized growth mostly below about 0.91 (no sharp cut-off); inconclusive = no clear call, values can overlap the other calls; inactive = mostly above about 0.92.
# Test: chemical genetic growth profiling, strain panel (AID 1159580);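 note: tested at 20 µM; growth read once vehicle control cultures reached saturation at 30 °C; 1 = growth at the plate median or of vehicle wells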
# Conditions: growth OD
smiles,measurement,setting,value
O=c1c(O)c(-c2ccc(O)c(O)c2)oc2cc(O)ccc12,normalized growth,"S. cerevisiae deletion strains, locus YKL009W, strain mrt4, stronger effect = lower value",1.03
same,normalized growth,"S. cerevisiae deletion strains, locus YKL068W, stronger effect = lower value",0.99
same,normalized growth,"S. cerevisiae deletion strains, locus YKL085W, strain MDH1 (second series), stronger effect = lower value",1
same,normalized growth,"S. cerevisiae deletion strains, locus YKL085W, strain MDH1, stronger effect = lower value",1
same,normalized growth,"S. cerevisiae deletion strains, locus YKL160W, strain elf1, stronger effect = lower value",0.982
same,normalized growth,"S. cerevisiae deletion strains, locus YKL190W, strain CNB1, stronger effect = lower value",0.881 (active)
same,normalized growth,"S. cerevisiae deletion strains, locus YKR001C, strain vps1, stronger effect = lower value",0.857 (active)
same,normalized growth,"S. cerevisiae deletion strains, locus YKR026C, strain gcn3, stronger effect = lower value",1
same,normalized growth,"S. cerevisiae deletion strains, locus YKR091W, strain srl3, stronger effect = lower value",1
same,normalized growth,"S. cerevisiae deletion strains, locus YLL001W, strain dnm1, stronger effect = lower value",0.994
same,normalized growth,"S. cerevisiae deletion strains, locus YLL026W, stronger effect = lower value",0.995
same,normalized growth,"S. cerevisiae deletion strains, locus YLL041C, strain sdh2, stronger effect = lower value",0.996
same,normalized growth,"S. cerevisiae deletion strains, locus YLR027C, strain aat2, stronger effect = lower value",0.968
same,normalized growth,"S. cerevisiae deletion strains, locus YLR039C, strain RIC1, stronger effect = lower value",0.848
same,normalized growth,"S. cerevisiae deletion strains, locus YLR058C, strain SHM2, stronger effect = lower value",0.978
same,normalized growth,"S. cerevisiae deletion strains, locus YLR102C, strain apc9, stronger effect = lower value",1.01
same,normalized growth,"S. cerevisiae deletion strains, locus YLR113W, strain HOG1, stronger effect = lower value",0.571 (active)
same,normalized growth,"S. cerevisiae deletion strains, locus YLR221C, strain rsa3, stronger effect = lower value",0.95
same,normalized growth,"S. cerevisiae deletion strains, locus YLR258W, strain gsy2, stronger effect = lower value",1
same,normalized growth,"S. cerevisiae deletion strains, locus YLR262C, strain YPT6 (second series), stronger effect = lower value",0.981
same,normalized growth,"S. cerevisiae deletion strains, locus YLR262C, strain YPT6, stronger effect = lower value",0.877
same,normalized growth,"S. cerevisiae deletion strains, locus YLR268W, strain sec22, stronger effect = lower value",0.854 (active)
same,normalized growth,"S. cerevisiae deletion strains, locus YLR320W, strain mms22, stronger effect = lower value",0.942
same,normalized growth,"S. cerevisiae deletion strains, locus YLR330W, strain CHS5, stronger effect = lower value",0.908 (active)
same,normalized growth,"S. cerevisiae deletion strains, locus YLR342W, strain FKS1 (second series), stronger effect = lower value",0.753 (active)
same,normalized growth,"S. cerevisiae deletion strains, locus YLR342W, strain FKS1, stronger effect = lower value",0.978
same,normalized growth,"S. cerevisiae deletion strains, locus YLR357W, strain rsc2, stronger effect = lower value",0.922
same,normalized growth,"S. cerevisiae deletion strains, locus YLR370C, strain arc18, stronger effect = lower value",0.978
same,normalized growth,"S. cerevisiae deletion strains, locus YLR371W, strain rom2, stronger effect = lower value",0.882 (active)
same,normalized growth,"S. cerevisiae deletion strains, locus YLR384C, strain iki3, stronger effect = lower value",0.98
same,normalized growth,"S. cerevisiae deletion strains, locus YLR418C, strain cdc73, stronger effect = lower value",0.565 (active)
same,normalized growth,"S. cerevisiae deletion strains, locus YML016C, strain PPZ1, stronger effect = lower value",0.974
same,normalized growth,"S. cerevisiae deletion strains, locus YML032C, strain rad52, stronger effect = lower value",0.962
same,normalized growth,"S. cerevisiae deletion strains, locus YML120C, strain ndi1, stronger effect = lower value",1.01
same,normalized growth,"S. cerevisiae deletion strains, locus YML124C, strain tub3, stronger effect = lower value",1
same,normalized growth,"S. cerevisiae deletion strains, locus YMR058W, strain fet3, stronger effect = lower value",0.944
same,normalized growth,"S. cerevisiae deletion strains, locus YMR078C, strain ctf18, stronger effect = lower value",0.997
same,normalized growth,"S. cerevisiae deletion strains, locus YMR125W, strain sto1, stronger effect = lower value",1.02
same,normalized growth,"S. cerevisiae deletion strains, locus YMR129W, stronger effect = lower value",0.986
same,normalized growth,"S. cerevisiae deletion strains, locus YMR205C, strain PFK2, stronger effect = lower value",0.994
same,normalized growth,"S. cerevisiae deletion strains, locus YMR223W, strain ubp8, stronger effect = lower value",0.893 (active)
same,normalized growth,"S. cerevisiae deletion strains, locus YMR231W, strain pep5, stronger effect = lower value",0.987
same,normalized growth,"S. cerevisiae deletion strains, locus YMR263W, strain SAP30, stronger effect = lower value",0.892
same,normalized growth,"S. cerevisiae deletion strains, locus YMR307W, strain GAS1, stronger effect = lower value",0.675
same,normalized growth,"S. cerevisiae deletion strains, locus YNL067W, strain RPL9B, stronger effect = lower value",0.901
same,normalized growth,"S. cerevisiae deletion strains, locus YNL071W, strain lat1, stronger effect = lower value",0.945
same,normalized growth,"S. cerevisiae deletion strains, locus YNL128W, strain TEP1, stronger effect = lower value",0.864
same,normalized growth,"S. cerevisiae deletion strains, locus YNL153C, strain GIM3, stronger effect = lower value",0.806 (active)
same,normalized growth,"S. cerevisiae deletion strains, locus YNL183C, strain NPR1, stronger effect = lower value",0.357 (active)
same,normalized growth,"S. cerevisiae deletion strains, locus YNL209W, strain ssb2, stronger effect = lower value",0.949
same,normalized growth,"S. cerevisiae deletion strains, locus YNL233W, strain BNI4, stronger effect = lower value",0.795 (active)
same,normalized growth,"S. cerevisiae deletion strains, locus YNL248C, strain rpa49, stronger effect = lower value",0.995
same,normalized growth,"S. cerevisiae deletion strains, locus YNL250W, strain rad50, stronger effect = lower value",0.942
same,normalized growth,"S. cerevisiae deletion strains, locus YNL271C, strain bni1, stronger effect = lower value",0.978
same,normalized growth,"S. cerevisiae deletion strains, locus YNL298W, strain CLA4, stronger effect = lower value",0.965
same,normalized growth,"S. cerevisiae deletion strains, locus YNL307C, strain MCK1, stronger effect = lower value",0.779 (active)
same,normalized growth,"S. cerevisiae deletion strains, locus YNL322C, strain KRE1 (second series), stronger effect = lower value",1
same,normalized growth,"S. cerevisiae deletion strains, locus YNL322C, strain KRE1, stronger effect = lower value",0.918 (active)
same,normalized growth,"S. cerevisiae deletion strains, locus YNR049C, strain mso1, stronger effect = lower value",0.997
same,normalized growth,"S. cerevisiae deletion strains, locus YNR052C, strain pop2, stronger effect = lower value",1
same,normalized growth,"S. cerevisiae deletion strains, locus YOL006C, strain TOP1, stronger effect = lower value",0.52 (active)
same,normalized growth,"S. cerevisiae deletion strains, locus YOL012C, strain htz1",0.318
same,normalized growth,"S. cerevisiae deletion strains, locus YOL147C, strain pex11, stronger effect = lower value",1
same,normalized growth,"S. cerevisiae deletion strains, locus YOR001W, strain rrp6, stronger effect = lower value",0.935
same,normalized growth,"S. cerevisiae deletion strains, locus YOR061W, strain CKA2, stronger effect = lower value",0.955
same,normalized growth,"S. cerevisiae deletion strains, locus YOR069W, strain VPS5, stronger effect = lower value",0.997
same,normalized growth,"S. cerevisiae deletion strains, locus YOR070C, strain gyp1, stronger effect = lower value",0.968
same,normalized growth,"S. cerevisiae deletion strains, locus YOR080W, strain dia2, stronger effect = lower value",0.984
same,normalized growth,"S. cerevisiae deletion strains, locus YOR083W, strain WHI5, stronger effect = lower value",0.984
same,normalized growth,"S. cerevisiae deletion strains, locus YOR106W, strain vam3, stronger effect = lower value",0.984
same,normalized growth,"S. cerevisiae deletion strains, locus YOR136W, strain idh2, stronger effect = lower value",0.976
same,normalized growth,"S. cerevisiae deletion strains, locus YOR144C, strain elg1, stronger effect = lower value",1.01
same,normalized growth,"S. cerevisiae deletion strains, locus YOR184W, strain ser1, stronger effect = lower value",0.883
same,normalized growth,"S. cerevisiae deletion strains, locus YOR231W, strain MKK1, stronger effect = lower value",0.54 (active)
same,normalized growth,"S. cerevisiae deletion strains, locus YOR265W, strain rbl2, stronger effect = lower value",1.02
same,normalized growth,"S. cerevisiae deletion strains, locus YOR270C, strain vph1, stronger effect = lower value",1.02
same,normalized growth,"S. cerevisiae deletion strains, locus YOR290C, strain snf2, stronger effect = lower value",0.997
same,normalized growth,"S. cerevisiae deletion strains, locus YOR316C, strain cot1, stronger effect = lower value",1.01
same,normalized growth,"S. cerevisiae deletion strains, locus YPL051W, strain arl3, stronger effect = lower value",0.962
same,normalized growth,"S. cerevisiae deletion strains, locus YPL055C, strain LGE1, stronger effect = lower value",0.784
same,normalized growth,"S. cerevisiae deletion strains, locus YPL078C, strain atp4, stronger effect = lower value",1.01
same,normalized growth,"S. cerevisiae deletion strains, locus YPL106C, strain sse1, stronger effect = lower value",0.971
same,normalized growth,"S. cerevisiae deletion strains, locus YPL240C, strain hsp82, stronger effect = lower value",0.998
same,normalized growth,"S. cerevisiae deletion strains, locus YPL241C, strain CIN2, stronger effect = lower value",0.981
same,normalized growth,"S. cerevisiae deletion strains, locus YPL256C, strain CLN2, stronger effect = lower value",0.421 (active)
same,normalized growth,"S. cerevisiae deletion strains, locus YPR119W, strain clb2, stronger effect = lower value",1.01
same,normalized growth,"S. cerevisiae deletion strains, locus YPR141C, strain kar3, stronger effect = lower value",0.978
same,normalized growth,"S. cerevisiae deletion strains, locus YPR163C, strain tif3, stronger effect = lower value",0.956
same,normalized growth,"S. cerevisiae deletion strains, locus YPR167C, strain met16, stronger effect = lower value",1.01
same,normalized growth,"S. cerevisiae deletion strains, strain wtn01, stronger effect = lower value",0.86 (active)
same,normalized growth,"S. cerevisiae strains, strain wild type, stronger effect = lower value",0.815 (active)
